Measured values reported in ChEMBL document CHEMBL3988442, “University of Dundee, Small-Polar-MMV Screening Library” (2021).
For some assays here: Measured potencies and affinities stand elsewhere.

Assays:
Parameters in all cases: scale not given: direction of the effect not stated beside the values
[1] = biological target: Protein translocase subunit SecA (Escherichia coli (strain K12)) (UniProt P10408); assay: Assay to Identify E. coli SecA ATPase Inhibitors; assay type: functional; settings: 30 µM
Chain of Protein translocase subunit SecA (Escherichia coli (strain K12)) (P10408 whole entry): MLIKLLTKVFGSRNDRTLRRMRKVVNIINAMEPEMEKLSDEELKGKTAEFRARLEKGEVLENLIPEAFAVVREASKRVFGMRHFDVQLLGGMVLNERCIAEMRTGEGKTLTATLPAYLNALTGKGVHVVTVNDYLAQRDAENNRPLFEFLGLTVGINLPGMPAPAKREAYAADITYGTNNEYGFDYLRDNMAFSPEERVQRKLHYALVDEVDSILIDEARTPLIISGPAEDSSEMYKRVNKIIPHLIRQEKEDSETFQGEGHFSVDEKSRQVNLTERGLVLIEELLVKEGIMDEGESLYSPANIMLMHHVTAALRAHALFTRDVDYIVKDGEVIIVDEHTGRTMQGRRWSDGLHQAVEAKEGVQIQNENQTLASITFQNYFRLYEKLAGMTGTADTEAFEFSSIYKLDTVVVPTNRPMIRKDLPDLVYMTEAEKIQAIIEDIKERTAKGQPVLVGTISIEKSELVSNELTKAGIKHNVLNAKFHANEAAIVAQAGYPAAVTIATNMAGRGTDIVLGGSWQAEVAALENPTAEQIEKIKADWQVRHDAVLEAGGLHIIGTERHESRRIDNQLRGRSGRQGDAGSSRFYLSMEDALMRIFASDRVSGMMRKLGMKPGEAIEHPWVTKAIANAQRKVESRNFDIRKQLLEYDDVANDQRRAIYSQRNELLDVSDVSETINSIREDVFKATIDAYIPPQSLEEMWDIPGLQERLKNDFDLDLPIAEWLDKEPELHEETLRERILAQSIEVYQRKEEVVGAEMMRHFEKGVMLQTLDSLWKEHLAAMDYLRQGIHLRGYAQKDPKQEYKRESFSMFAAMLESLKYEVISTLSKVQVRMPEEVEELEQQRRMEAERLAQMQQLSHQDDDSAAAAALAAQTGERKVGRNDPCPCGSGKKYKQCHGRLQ

[2] = biological target: T1, Ubiquitin-activating enzyme e1, putative (Leishmania donovani (strain BPK282A1)) (UniProt E9BSI1); assay: Leishmania donovani Ubiquitin Activating Enzyme (LdE1); assay type: functional; settings: 30 µM
T1 sequence (whole entry): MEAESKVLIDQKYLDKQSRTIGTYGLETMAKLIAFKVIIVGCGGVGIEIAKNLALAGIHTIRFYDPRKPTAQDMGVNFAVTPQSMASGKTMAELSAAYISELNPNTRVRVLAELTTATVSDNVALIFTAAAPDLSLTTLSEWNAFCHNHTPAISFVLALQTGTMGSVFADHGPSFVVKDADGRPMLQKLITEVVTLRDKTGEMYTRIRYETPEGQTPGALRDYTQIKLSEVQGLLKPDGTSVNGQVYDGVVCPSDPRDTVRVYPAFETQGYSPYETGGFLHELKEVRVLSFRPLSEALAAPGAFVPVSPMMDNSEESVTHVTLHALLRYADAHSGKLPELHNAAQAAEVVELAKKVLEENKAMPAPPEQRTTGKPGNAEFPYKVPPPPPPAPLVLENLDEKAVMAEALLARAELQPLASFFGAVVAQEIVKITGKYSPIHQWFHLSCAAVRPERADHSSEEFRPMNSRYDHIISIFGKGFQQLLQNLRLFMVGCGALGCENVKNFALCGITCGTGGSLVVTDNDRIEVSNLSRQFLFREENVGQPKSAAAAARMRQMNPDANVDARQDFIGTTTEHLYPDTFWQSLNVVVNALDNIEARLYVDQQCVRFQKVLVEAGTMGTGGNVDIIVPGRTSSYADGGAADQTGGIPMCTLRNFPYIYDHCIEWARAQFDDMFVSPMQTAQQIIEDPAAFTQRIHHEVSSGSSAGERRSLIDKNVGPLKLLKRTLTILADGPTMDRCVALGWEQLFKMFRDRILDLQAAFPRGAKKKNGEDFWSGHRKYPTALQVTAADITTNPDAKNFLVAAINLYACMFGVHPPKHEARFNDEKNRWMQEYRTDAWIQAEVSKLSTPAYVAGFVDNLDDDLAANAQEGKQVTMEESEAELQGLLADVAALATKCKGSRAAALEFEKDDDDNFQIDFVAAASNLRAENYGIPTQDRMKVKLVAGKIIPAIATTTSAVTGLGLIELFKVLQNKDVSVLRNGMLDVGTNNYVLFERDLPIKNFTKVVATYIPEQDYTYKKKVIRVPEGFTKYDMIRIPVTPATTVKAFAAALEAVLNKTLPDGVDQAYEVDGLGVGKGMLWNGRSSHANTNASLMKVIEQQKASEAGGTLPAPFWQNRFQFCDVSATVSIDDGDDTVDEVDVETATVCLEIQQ

[3] = biological target: Sialic acid-binding Ig-like lectin 9 (Homo sapiens) (UniProt Q9Y336); assay: Hs-Siglec9 ALPHAscreen SOP 20170721; settings: 10 µM
Chain of Sialic acid-binding Ig-like lectin 9 (Homo sapiens) (Q9Y336 whole entry): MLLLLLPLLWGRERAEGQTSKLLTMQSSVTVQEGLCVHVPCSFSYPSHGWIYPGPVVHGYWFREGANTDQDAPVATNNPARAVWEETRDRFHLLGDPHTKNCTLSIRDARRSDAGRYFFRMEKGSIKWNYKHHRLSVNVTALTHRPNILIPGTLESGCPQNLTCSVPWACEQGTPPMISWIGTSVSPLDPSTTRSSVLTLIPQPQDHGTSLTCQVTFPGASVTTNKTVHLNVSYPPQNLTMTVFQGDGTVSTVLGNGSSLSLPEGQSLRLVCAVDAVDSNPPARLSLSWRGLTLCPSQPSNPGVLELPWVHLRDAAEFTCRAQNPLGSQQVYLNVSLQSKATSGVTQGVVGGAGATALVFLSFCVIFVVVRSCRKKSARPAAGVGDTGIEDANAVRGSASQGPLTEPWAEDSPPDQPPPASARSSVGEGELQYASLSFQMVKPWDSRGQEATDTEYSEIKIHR

[4] = tested on: Trypanosoma cruzi; assay: Trypanosoma cruzi phosphomannomutase and mannose-1-phosphate guanylyltransferase assay; assay type: functional; settings: 10 µM
[5] = biological target: T2, Arginase-2, mitochondrial (Homo sapiens) (UniProt P78540); assay: in vitro enzyme assay to detect the production of urea directly proportional to the activity of Arginase II; assay type: functional; settings: 33.3 µM; note: in the data most compounds retested in dose-response had high values
T2 sequence (whole entry): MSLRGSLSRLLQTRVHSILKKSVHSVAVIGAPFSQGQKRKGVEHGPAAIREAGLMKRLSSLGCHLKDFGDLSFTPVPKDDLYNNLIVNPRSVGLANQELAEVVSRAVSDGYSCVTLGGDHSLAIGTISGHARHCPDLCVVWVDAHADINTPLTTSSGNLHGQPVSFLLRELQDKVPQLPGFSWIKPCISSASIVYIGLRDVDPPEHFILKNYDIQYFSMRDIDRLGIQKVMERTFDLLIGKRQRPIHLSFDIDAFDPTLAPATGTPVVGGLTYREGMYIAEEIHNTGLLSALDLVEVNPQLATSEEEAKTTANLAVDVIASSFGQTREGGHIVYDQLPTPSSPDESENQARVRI

[6] = biological target: T3, Proteasome subunit beta (Trypanosoma cruzi) (UniProt O96673); assay: Trypanosoma cruzi proteasome chymotrypsin-like activity (TcProtChymo) assay.; note: in the data most compounds retested in dose-response had high values; assay type: functional; settings: 9.37 µM
T3 sequence (whole entry): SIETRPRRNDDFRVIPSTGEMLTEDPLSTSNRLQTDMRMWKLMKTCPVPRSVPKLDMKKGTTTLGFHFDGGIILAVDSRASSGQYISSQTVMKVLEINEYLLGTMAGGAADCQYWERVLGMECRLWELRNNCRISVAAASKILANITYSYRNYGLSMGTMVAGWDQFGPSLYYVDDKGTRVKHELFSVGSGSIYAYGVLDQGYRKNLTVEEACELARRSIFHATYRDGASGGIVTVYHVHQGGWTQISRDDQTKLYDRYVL

[7] = species: Homo sapiens; assay: To identify inhibition of the IFN signalling (Jak-Stat) pathway via expression of an eGFP reporter gene under the control of an IFN-stimulated response element (ISRE) containing MxA promoter.; assay type: functional; settings: 30 µM
[8] = biological target: T4, Tyrosyl-tRNA synthetase, putative (Trypanosoma cruzi (strain CL Brener)) (UniProt Q4DSP6); assay: Trypanosoma cruzi tyrosyl tRNA synthetase (TcYRS) _High Tyrosine SOP; assay type: functional; settings: 30 µM; note: in the data most compounds retested in dose-response had high values
T4 sequence (whole entry): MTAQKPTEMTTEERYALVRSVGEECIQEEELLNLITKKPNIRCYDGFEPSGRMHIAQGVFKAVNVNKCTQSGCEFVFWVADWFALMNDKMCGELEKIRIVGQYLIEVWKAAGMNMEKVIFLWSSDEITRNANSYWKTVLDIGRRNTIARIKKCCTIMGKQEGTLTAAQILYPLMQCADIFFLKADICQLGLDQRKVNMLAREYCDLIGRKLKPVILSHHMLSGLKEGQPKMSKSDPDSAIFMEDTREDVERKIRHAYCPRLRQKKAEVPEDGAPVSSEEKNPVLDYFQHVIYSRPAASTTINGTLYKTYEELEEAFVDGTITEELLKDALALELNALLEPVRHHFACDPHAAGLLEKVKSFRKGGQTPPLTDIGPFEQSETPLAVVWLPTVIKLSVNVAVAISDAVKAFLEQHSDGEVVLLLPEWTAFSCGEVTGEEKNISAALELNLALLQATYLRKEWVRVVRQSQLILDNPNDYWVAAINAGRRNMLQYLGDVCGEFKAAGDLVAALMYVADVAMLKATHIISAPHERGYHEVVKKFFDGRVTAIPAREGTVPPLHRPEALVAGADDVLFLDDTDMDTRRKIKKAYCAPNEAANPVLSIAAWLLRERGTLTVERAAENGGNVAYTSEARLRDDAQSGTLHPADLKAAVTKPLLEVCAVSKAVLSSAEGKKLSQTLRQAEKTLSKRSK

[9] = biological target: T4, Tyrosyl-tRNA synthetase, putative (Trypanosoma cruzi (strain CL Brener)); assay: Trypanosoma cruzi tyrosyl tRNA synthetase (TcYRS) SOP; assay type: functional; settings: 30 µM
[10] = biological target: Chromo domain-containing protein 1 (Saccharomyces cerevisiae (strain ATCC 204508 / S288c) (Baker's yeast)) (UniProt P32657); assay: ScCHD-1 Enzyme Inhibition Assay; assay type: functional; settings: 30 µM; note: in the data most compounds retested in dose-response had high values
Chain of Chromo domain-containing protein 1 (Saccharomyces cerevisiae (strain ATCC 204508 / S288c) (Baker's yeast)) (P32657 whole entry, the tested form may be a part): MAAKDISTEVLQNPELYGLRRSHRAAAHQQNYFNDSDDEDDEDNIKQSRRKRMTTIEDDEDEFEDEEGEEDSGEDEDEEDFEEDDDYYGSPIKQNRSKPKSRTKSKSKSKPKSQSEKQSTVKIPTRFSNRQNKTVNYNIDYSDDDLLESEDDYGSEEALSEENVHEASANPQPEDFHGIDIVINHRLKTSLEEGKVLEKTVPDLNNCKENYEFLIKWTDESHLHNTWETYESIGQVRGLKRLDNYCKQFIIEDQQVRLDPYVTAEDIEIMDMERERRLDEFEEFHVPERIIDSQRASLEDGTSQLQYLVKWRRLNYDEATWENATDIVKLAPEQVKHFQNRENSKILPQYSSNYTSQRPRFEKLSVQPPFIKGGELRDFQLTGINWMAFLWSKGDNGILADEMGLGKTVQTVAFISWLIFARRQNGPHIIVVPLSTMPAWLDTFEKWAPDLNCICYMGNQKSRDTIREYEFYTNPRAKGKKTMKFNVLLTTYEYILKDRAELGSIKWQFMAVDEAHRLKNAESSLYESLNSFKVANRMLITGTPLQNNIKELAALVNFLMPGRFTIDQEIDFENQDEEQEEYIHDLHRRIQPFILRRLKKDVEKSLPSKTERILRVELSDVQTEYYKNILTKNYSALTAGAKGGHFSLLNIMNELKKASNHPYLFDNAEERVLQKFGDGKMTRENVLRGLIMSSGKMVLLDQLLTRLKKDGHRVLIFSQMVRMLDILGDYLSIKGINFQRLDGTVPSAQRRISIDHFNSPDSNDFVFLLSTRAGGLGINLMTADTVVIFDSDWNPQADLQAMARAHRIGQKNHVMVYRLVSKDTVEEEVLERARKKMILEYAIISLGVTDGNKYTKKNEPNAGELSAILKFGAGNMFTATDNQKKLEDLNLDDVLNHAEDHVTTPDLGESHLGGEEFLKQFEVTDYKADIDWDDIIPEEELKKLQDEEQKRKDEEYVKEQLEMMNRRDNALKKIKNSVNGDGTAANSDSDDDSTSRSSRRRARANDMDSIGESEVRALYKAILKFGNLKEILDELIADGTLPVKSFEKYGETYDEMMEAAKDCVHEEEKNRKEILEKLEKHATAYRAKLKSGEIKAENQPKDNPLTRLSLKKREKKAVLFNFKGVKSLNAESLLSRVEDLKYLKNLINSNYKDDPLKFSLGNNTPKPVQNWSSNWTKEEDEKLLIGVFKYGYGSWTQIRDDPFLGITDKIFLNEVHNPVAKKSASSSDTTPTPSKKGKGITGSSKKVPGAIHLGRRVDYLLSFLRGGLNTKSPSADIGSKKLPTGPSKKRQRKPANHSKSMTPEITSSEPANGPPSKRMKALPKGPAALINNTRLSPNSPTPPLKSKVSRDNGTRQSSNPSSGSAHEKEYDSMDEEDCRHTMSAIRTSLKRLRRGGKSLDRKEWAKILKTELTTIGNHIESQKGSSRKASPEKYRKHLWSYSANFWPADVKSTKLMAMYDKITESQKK

SMILES | Percent Effect [1] [%] | Percent Effect [2] [%] | Percent Effect [3] [%] | Percent Effect [4] [%] | Percent Effect [5] [%] | Percent Effect [6] [%] | Percent Effect [7] [%] | Percent Effect [8] [%] | Percent Effect [9] [%] | Percent Effect [10] [%]
CCc1nc(C2CCCN2C(=O)c2ccc3c(c2)nnn3CC)no1 (stereo not given) | -3.49 | 0 | 5.14 | -1.41 | 0 | 3.99 | 11.6 | 2.63 | 0 | -12.3
CCOc1ccc2[nH]c(=O)c(CN3CCC(O)CC3)cc2c1 | -8.45 | 5.41 | 3.7 | 3.4 | -1.75 | 3.77 | -4.92 | 9.04 | 21.9 | -0.516
COc1cccc2c1OCC(C(=O)N1CCN(S(C)(=O)=O)CC1)C2 (stereo not given) | -5.76 | 16.2 | 16.9 | 6.69 | 11.5 | 9.25 | 11.4 | 7.98 | 17.1 | -8.92
O=C(c1ccco1)N1CCC2(CC1)C(=O)NCCN2CC1CC1 | -7.74 | 1.3 | -3.06 | -8.08 | -4.05 | 15.1 | 8.56 | 1.58 | -2.56 | -1.19
CN(Cc1cccc(F)c1)C(=O)CN1CCOC(Cn2cccn2)C1 (stereo not given) | 0.367 | 0 | 7.99 | 0.933 | 0.615 | 3.86 | 8.18 | 3.92 | 9.41 | -0.994
Cc1nn2cccnc2c1C(=O)N1CCCC(Nc2ccccc2)C1 (stereo not given) | -3.41 | 0 | 1 | -0.803 | 7.54 | -2.46 | -3.46 | 5.79 | 5.13 | 8.56
COc1ccc(CN(C)CC(=O)NC2(C)CCS(=O)(=O)C2)cc1F (stereo not given) | 0.854 | 0 | 4.26 | -5.42 | 4.88 | 2.8 | 17.4 | -0.526 | 0 | -1.6
CC(NC(=O)N1CCN(c2ccccc2)CC1)c1nncn1C (stereo not given) | 1.88 | 10.7 | -3.63 | -2.81 | 7.54 | 11.4 | 13.4 | 3.68 | 5.13 | -13.8
CN1CCOC(CNC(=O)CCCOc2ccccc2F)C1 (stereo not given) | -2.16 | 12.8 | 3.45 | 1.6 | 2.87 | 18.5 | 18.2 | 10.1 | 22.9 | -4.86
CCC(NC(=O)CC(F)(F)F)c1ccccc1OCC(=O)N1CCCC1 (stereo not given) | -0.84 | 15.4 | -4.51 | -0.845 | 0 | 13.4 | -7.93 | 7.18 | 20.5 | -2.48
CC(C)n1[nH]c(=O)c2c1NC(=O)CC2c1cccnc1 (stereo not given) | 0.982 | 13.5 | 1.14 | 0.873 | 1.75 | 18.7 | 23.6 | 3.72 | 19.5 | -3.39
CS(=O)(=O)N1CCC2(CC1)CC(CC(=O)N1CCCC1)c1ccccc12 (stereo not given) | -6.42 | 6.49 | 10.4 | -2.43 | -5.67 | 2.21 | -5.9 | 1.58 | -7.69 | 2.73
Cn1c(Cn2cccn2)nnc1C1CCCN(c2ccncc2F)C1 (stereo not given) | -3.83 | 10.8 | 2.04 | -2.62 | 0.35 | 12 | 27.1 | 2.66 | 12.2 | 0.18
CCc1cnc(CN2CCC(N(C)Cc3noc(C4CC4)n3)C2)o1 (stereo not given) | -3.48 | 0 | -1.21 | -2.24 | 4.3 | 0.175 | 5.76 | 0.98 | -2.35 | 0.446
Cc1cc(N2CCC(CC(N)=O)CC2)nc(-c2ccncc2)n1 | -7.29 | 13 | 10.8 | -1.87 | 3.07 | 11.1 | -5.86 | 7.84 | 21.2 | -6.28
CCOC(=O)CN1CCC2(CC1)CC(=O)c1ccc(OC)cc1O2 | -2.51 | 27.3 | 8.34 | 4.13 | -4.11 | 19.1 | 7.83 | 1.93 | 15 | -11
CN(C)C[C@H]1OC[C@@H]2CCN(S(=O)(=O)c3ccccc3)C[C@@H]21 | -7.48 | 3.9 | 9.94 | -4.58 | -5.26 | 7.33 | 5.69 | -2.63 | -5.13 | -2.54
Cc1nccn1-c1cccc(C2CCCN(C(=O)c3cc[nH]n3)C2)n1 (stereo not given) | 0.661 | 25.3 | -9.09 | 0.395 | -3.98 | 17.9 | 32.9 | 1.06 | 10 | -7.28
CN(C(=O)Cc1c[nH]c2ccccc12)C1CCN(c2ccccn2)CC1 | -4.77 | 2.67 | -1.22 | -3.81 | 1.77 | 4.16 | 31.5 | 3.68 | 0 | -14.4
CCc1nc(CN2CCCN(C(=O)COCC3CC3)CC2)cs1 | -1.44 | 12.8 | -6.97 | -0.282 | 0.82 | 9.64 | 6.06 | 11 | 22.9 | -6.08
CN(C)C(=O)CN1C(=O)CCC12CCN(Cc1ccc(F)cc1)CC2 | -1.87 | 22.1 | -5.35 | 0.188 | 3.2 | 18.1 | 14 | 9.66 | 15 | -11.4
Cc1cnn(CC2CCCN2CC(=O)Nc2cc(C)nn2C)c1 (stereo not given) | -2.33 | 5.2 | 5.19 | 2.8 | 1.02 | -5.44 | 0.341 | 4.9 | 16.5 | -7.89
CC(C)c1cc(N2CCC(CCC(=O)NC3CC3)CC2)n2nccc2n1 | -2.45 | 5.41 | 2.79 | -0.097 | 2.45 | 9.76 | 7.29 | 4.79 | 12.2 | -3.08
